Test results reported in the OligoGym collection.

What follows are sequences tested against TC2N (assay: pooled miR-30 sensor sort-seq; sequence = guide strand). Conditions: shRNA.
Note: reference of the scale not given here.

Row | Sequence | sensor-assay potency score (higher = more potent)
1 | TAAAACTGTGATCCAGATCTGT | -0.0159
2 | TTTCTTCTTACAGAGCTTCGAC | -0.277
3 | TTAAATCACAAACCGATCCATA | -0.989
4 | TTACTGTCTGTGTCTCTTGTTG | -0.31
5 | TTACTGTCTTCACTTATCCAAA | -1.52
6 | TAGCATTTTGACTATTTGGGAC | -0.206
7 | TTAATAGCAAATACAAACGTTT | -0.542
8 | TTGAAGAAGAACTACTGGGTAC | -0.298
9 | TTATAAATCAACTCTCCCGAGC | -0.579
10 | TTTAATAGCAAATACAAACGTT | -0.37
11 | TGAACTGGAAAGTTCTACCTTT | 0.507

The sequences below were run against TCEA3 in the same assay as above. Conditions: shRNA.

Row | Sequence | sensor-assay potency score (higher = more potent)
12 | TTCCGGTACTTCATGTCCGTGC | 0.146
13 | TCTGATGCCATCTTGTCACAGT | -0.177
14 | ATTAACAGCAACTCCAATCCTG | 0.388
15 | TTAACAGCAACTCCAATCCTGG | -0.797
16 | TCGATTTCTGATGCCATCTTGT | -0.388
17 | TTGGTAGATATGATCTTCGATT | -0.766
18 | TTGAGGTTGCTTATGCGGCTGC | -0.208
19 | TTCTTCTTCTTGCATTTGCTGC | -0.856
20 | TACTTCATGTCCGTGCTCTTGA | 0.446
21 | TCTTGTCACAGTTGACTCCATA | -0.75
22 | TTCTTCTTGCATTTGCTGCACT | -0.468
23 | ATAGGTGCAGTTCTTCTTCTTG | -0.625

What follows are sequences tested against TCEAL1 in the same assay as above. Conditions: shRNA.

Row | Sequence | sensor-assay potency score (higher = more potent)
24 | ATCAGTTTGTTTCTTACTCTTT | -0.801
25 | TTCTAGCTCATCTGCTGCCTGT | -0.542
26 | TTCGGGAGAGTGCTCCACCGGA | -1.49
27 | TCATCTCTTCTAGCTCATCTGC | -1.12
28 | TTTGTTTCTTACTCTTTTCATC | -1.09
29 | ATTATCATCAGTTTGTTTCTTA | 0.834
30 | TTACTCTTTTCATCTCTTCTAG | -0.0336
31 | TTTTCATCTCTTCTAGCTCATC | -1.39
32 | TTATGTTTTCCTACTCCACAAG | -1.15
33 | TAAATTGCGGGCGAGAACGAGC | -1.13
34 | AAAGCTTCCTTCTTCAAGCTTA | 0.373
35 | TGTATCATCTCCTCATTGCTTA | 0.297

These sequences were tested against TCEANC2 in the same assay as above. Conditions: shRNA.

Row | Sequence | sensor-assay potency score (higher = more potent)
36 | TTGAGTTTCAGTTACCTGCAGG | -0.555
37 | TAGAAGGTCTATTTGAATGTTT | -0.0592
38 | TATAGTAGTAACTTCATCTGAC | 0.875
39 | TTGATTTTAACACTTCCCTGGA | 0.232
40 | TTGATCAGGAAGCTCCAGCATA | -0.895
